Source: PubChem BioAssay (NCI)
About 79,000 compounds went through this panel and 15% of them were active in at least one assay; those are over-represented in the sample as a whole. The source made the active and inactive calls. Cut-off read from the data, not from the text of the source: active = growth inhibition above about 70%; inactive = the rest.

Assay: NCI Yeast Anticancer Drug Screen. Data for the rad50EPP+ strain (AID 151);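 note: 0% = growth of vehicle-treated control cultures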
Conditions: S. cerevisiae rad50 mutant strain, hits give high values
Protocol: Growth inhibition of yeast strains with defined genetic alterations is measured as a screen for potential anti-cancer activity. Selected strains with alterations in DNA damage repair or cell cycle control were exposed to compounds and growth inhibition was measured relative to vehicle treated controls. The strain used in this assay is rad50EPP+

Measured: growth inhibition

CCCCCCc1cc(C(=O)OC/C(C)=N/NC(N)=O)c2ccccc2n1
inactive: at 1.2 µM -1% | at 3.7 µM -3% | at 11.0 µM -4% | at 33.0 µM 2% | at 100.0 µM 3%

CCN(CC)CC[n+]1ccc2c(C)c3[nH]c4ccc(O)cc4c3c(C)c2c1
inactive: at 1.2 µM 4% | at 3.7 µM 16% | at 11.0 µM 46%
active: at 33.0 µM 88% | at 100.0 µM 91%

CC(C(=O)N1C(=O)N(C(=O)[C@H](C)C(O)c2ccccc2)[C@H](c2ccccc2)[C@H]1c1ccccc1)[C@@H](O)c1ccccc1 (stereo not given in full)
inactive: at 1.2 µM -4% | at 3.7 µM -4% | at 11.0 µM -1% | at 33.0 µM -3% | at 100.0 µM -11%

O=C(O)CNc1ccc(Cl)c(Cl)c1
inactive: at 1.2 µM -2% | at 3.7 µM 1% | at 11.0 µM 6% | at 33.0 µM 22% | at 100.0 µM 43%

C=C(CN(C)C)C(=O)c1cc(C)ccc1C
inactive: at 1.2 µM 1% | at 3.7 µM 9% | at 11.0 µM 32%
active: at 33.0 µM 80% | at 100.0 µM 98%

Cc1cc(O)cc(O)c1N=Nc1ccc([N+](=O)[O-])cc1
inactive: at 1.2 µM 18% | at 3.7 µM 12% | at 11.0 µM 15% | at 33.0 µM 22% | at 100.0 µM 21%

O=C1C=CC(=C(c2ccccc2)c2ccccc2)c2ccccc21
inactive: at 1.2 µM 9% | at 3.7 µM 7% | at 11.0 µM 2% | at 33.0 µM 15% | at 100.0 µM 8%

CCOC(=O)C1=C(C(=O)c2ccccc2)C(c2ccccc2[N+](=O)[O-])C(C(=O)c2ccccc2)=C(C(=O)OCC)N1
inactive: at 1.2 µM 1% | at 3.7 µM 7% | at 11.0 µM 13% | at 33.0 µM 18% | at 100.0 µM 27%
